Experiment [1] can be described thus: viability loss with induced miR-34 in A549 – imaging, A549 dox-inducible miR-34, nuclei and caspase counts, primary screen (AID 1347080;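 active = compounds whose cell count with miR-34 switched on is under 0.7 times the count with it off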). Conditions: A549 miR-34 inducible, Hoechst nuclei count, 48 h.
Experiment [2] is described as follows: MELAS cybrid and Rieske KO viability enhancers – cell-based, MELAS cybrids, Rieske KO mouse fibroblasts, CellTiter-Glo, primary screen (AID 1508586;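 active = mean z-score across replicates of 1.96 or higher in either the MELAS or the Rieske mutant cell line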;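 also: z relative to plate mean and SD of compound and empty wells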). Conditions: low glucose. (Cellular ATP, detected with luciferase, serves as a proxy for viable cell number.)
The nature of experiment [3]: growth inhibition, single agent or in combination, cell-based, chromothripsis tumors, cisplatin or BGB combos (AID 1671449).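 Also: cells exposed for 96 hours; 0% = vehicle DMSO and 100% = killing by high DMSO.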 Conditions: LFS_MB_P medulloblastoma cells.
Experiment [4] is described as follows: growth inhibition, single agent and combos, cell-based, chromothripsis tumors, cisplatin or BGB combos (AID 1671450).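 Also: cells exposed to compound for four days; 0% = vehicle DMSO and 100% = cell killing by high DMSO.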 As to conditions: HDN33 neuroblastoma cells, stronger effect = higher value.
Experiment [5] is described as follows: growth inhibition, single agents and combos, ICB984, cell-based, cisplatin or BGB combos, synergistic combos for chromothripsis tumors (AID 1671451; call rule not given here;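 also: cells exposed for 96 hours before readout; 0% = vehicle DMSO and 100% = killing by high DMSO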). As to conditions: ICB984 medulloblastoma cells, drug combinations, stronger effect = higher value.
Experiment [6] in a line: growth inhibition, single agents and combos, LFS_MB_1R, cell-based, cisplatin or BGB combos, synergistic combos for chromothripsis tumors (AID 1671452).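 Also: cells exposed for 96 hours before readout.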 Conditions: LFS_MB_1R medulloblastoma cells, stronger effect = higher value.
Experiment [7] can be described thus: growth inhibition, single agents and combos, HTB85, cell-based, BGB or cisplatin IC20 combos, synergistic combos for chromothripsis tumors (AID 1671453).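 Also: cells exposed for 96 hours before readout; 0% = vehicle DMSO and 100% = high DMSO killing control.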 As to conditions: HTB85 osteosarcoma cells, drug combinations, stronger effect = higher value.
A short description of experiment [8]: growth inhibition, single agents and combos, CRL2098, cell-based, BGB or cisplatin IC20 combos, synergistic combos for chromothripsis tumors (AID 1671454).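 Also: cells exposed for 96 h before readout; 0% = vehicle DMSO and 100% = killing by high DMSO.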 Conditions: CRL2098 osteosarcoma cells, drug combinations, stronger effect = higher value.
Experiment [9] in a line: growth inhibition, single agents and combos, HD-MB03, cell-based, BGB or cisplatin IC20 combos, synergistic combos for chromothripsis tumors (AID 1671455; in the data active = inhibition above about 83%;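 also: 0% = vehicle DMSO and 100% = high DMSO as cytotoxic control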). Conditions: HD-MB03 medulloblastoma cells, stronger effect = higher value.
Experiment [10] in a line: growth inhibition, single agents and combos, UWB1.289, cell-based, BGB or cisplatin combos, synergistic combos for chromothripsis tumors (AID 1671456).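 Also: cells exposed to compound for four days; 0% = vehicle DMSO and 100% = killing by high DMSO.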 As to conditions: UWB1.289 ovarian carcinoma cells, stronger effect = higher value.
Experiment [11] can be described thus: growth inhibition, single agents and combos, LFS_MB_2R, cell-based, cisplatin combos, synergistic combos for chromothripsis tumors (AID 1671457).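 Also: cells exposed to compound for four days before readout.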 Conditions: LFS_MB_2R medulloblastoma cells, stronger effect = higher value.
Experiment [12] in a line: growth inhibition, MDA-MB-436, cell-based, BGB or cisplatin combos, synergistic combos for chromothripsis tumors (AID 1671458; call rule not given here;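 also: cells exposed for 96 hours; 0% = vehicle DMSO and 100% = killing by high DMSO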). Conditions: MDA-MB-436 breast carcinoma growth inhibition, drug combinations, stronger effect = higher value.
Experiment [13] is described as follows: UWB1.289_BRCA1 ovarian cancer growth, cell-based, BGB or cisplatin combinations (AID 1671459). Conditions: UWB1.289 BRCA1 ovarian carcinoma, drug combinations, stronger effect = higher value.
Experiment [14] can be described thus: drug combination toxicity in non-malignant astrocytes – cell-based, BGB or cisplatin IC20 combos, cytotoxicity control for chromothriptic childhood tumor combination screen (AID 1671460).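 Also: cells exposed to compounds for 96 hours before viability readout; 0% = vehicle and 100% = killing control.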 Conditions: Human astrocytes, viability inhibition, drug combinations, at 0.5 µM, stronger effect = higher value.
Experiment [15] is described as follows: BT084 cell growth, single and combined drugs, ICGC_MB145, cisplatin and BGB IC40 combos (AID 1671461).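 Also: cells exposed to drugs for 96 hours; 0% = vehicle DMSO and 100% = high DMSO full killing control.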 As to conditions: BT084 medulloblastoma cells, drug combinations, stronger effect = higher value.
The nature of experiment [16]: RCMB18 cell growth, single agent and combined, cisplatin and BGB IC40 combos (AID 1671462).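 Also: cells exposed to compound for four days.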 Conditions: RCMB18 medulloblastoma cells, stronger effect = higher value.
The nature of experiment [17]: CRL1545 cell growth, single agent and combined, cisplatin and BGB IC20 combos (AID 1671464).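 Also: cells exposed to compound for 96 hours before readout; 0% = vehicle DMSO and 100% = high DMSO killing control.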 As to conditions: CRL1545 osteosarcoma cells, stronger effect = higher value.
Experiment [18] can be described thus: compounds altering viability of human ES cells (AID 493140; call rule not given here;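 also: cells exposed to compounds for four days before counting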). Conditions: human embryonic stem cell survival screen; stronger effect = higher value.
Experiment [19] is described as follows: P. berghei load reduction in hepatocytes – cell-based, HepG2, luciferase luminescence, HepG2 viability, primary screen (AID 624349; in the data active = parasite load remaining mostly below about 12%, no sharp cut-off; inactive = mostly above about 10%;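 also: 100% = mean of DMSO negative control wells on the same plate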). As to conditions: P. berghei liver stage in HepG2, luciferase luminescence, concentration not given here; parasite load remaining: stronger effect = lower value; viability: measured here: HepG2 viability without parasites.
[20] abbreviates: stronger effect = lower value, cell number ratio, induced over uninduced.
Setting [21] is: measured here: relative caspase fold change +Dox/-Dox.
Where [22] appears, read: measured here: total cells with miR-34 induction, stronger effect = lower value.
The mark [23] stands for this setting: measured here: total cells without miR-34 induction.
Setting [24] is: MELAS cybrid survival, CellTiter-Glo 48 h, stronger effect = higher value.
The mark [25] stands for this setting: Rieske KO mouse fibroblast survival, CellTiter-Glo 72 h.
The mark [26] stands for this setting: measured here: combination with BGB IC40, at 0.05 µM.
The mark [27] stands for this setting: measured here: with BGB IC20 combination, at 0.5 µM.
Where [28] appears, read: measured here: with cisplatin IC20 combination, at 0.5 µM.
[29] abbreviates: measured here: combination with cisplatin, at 0.5 µM.
Setting [30] is: measured here: combination with cisplatin, at 5 µM.

The source made the active and inactive calls. Rule as the data show it, unless noted: active = inhibition above about 80%; inactive = the rest.

For orientation: inhibition means the change of the read-out against control, counted positive when it falls. A word on the viability: it is a per cent measure of how many cells are alive, often set against a control.

Consider `CC(C=CC(=O)NO)=CC(C)C(=O)c1ccc(N(C)C)cc1` (stereo unspecified), for which the fold change in experiment [1] (setting [20]) is 0.905 (inactive); in experiment [1] (setting [21]) it was 0.765. Further, the cell count in experiment [1] (setting [22]) stood at 830; in experiment [1] (setting [23]), 918. Besides, the results for the z-score in experiment [2] (setting [24]) and in [2] (setting [25]) were -0.131 (inactive) and -2.46, respectively. Further, the inhibition in experiment [3] (at 0.5 µM, stronger effect = higher value) is 124% (active); in [3] (measured here: combination with BGB IC20, at 0.005 µM), -30%; in experiment [3] (measured here: combination with BGB IC40, at 0.005 µM), -20.9%; in experiment [3] (setting [26]), -37.3%; in experiment [3] (measured here: combination with cisplatin, at 0.5 µM, stronger effect = higher value), 130%; in experiment [3] (measured here: combination with cisplatin, at 5 µM, stronger effect = higher value), 120%. The inhibition was 99.8% in experiment [4] (BGB combo, at 5 µM); 92.3% (active) in experiment [4] (at 0.5 µM); 99.9% in experiment [4] (cisplatin combo, at 5 µM); 85.6% in experiment [4] (setting [27]); 98.3% in experiment [4] (setting [28]); 99.9% in experiment [4] (single agent, at 5 µM). In addition, the inhibition in experiment [5] (BGB IC20 combo, at 0.005 µM) was 83.1%; in [5] (BGB IC40 combo, at 0.005 µM), 90.3%; in experiment [5] (BGB IC40 combo, at 0.05 µM), 97.7%; in [5] (at 0.5 µM), -36.8% (inactive); in [5] (cisplatin combo, at 0.05 µM), 97.7%; in experiment [5] (cisplatin combo, at 0.5 µM), -29%. Moreover, the inhibition in experiment [5] (cisplatin combo, at 5 µM) was -20.2%; in experiment [5] (measured here: 5 uM single agent, at 5 µM) it was -13.2%; in [6] (at 0.5 µM), 87.3% (active); in [6] (setting [26]), 4.15%; in experiment [6] (setting [29]), 99.9%; in experiment [6] (setting [30]) it was 98.9%. Besides, the inhibition is 98.7% (active) in [7] (at 0.5 µM); 97.4% in experiment [7] (measured here: with BGB IC20, at 0.5 µM); 99.9% in experiment [7] (measured here: with BGB IC20, at 5 µM); 99.9% in experiment [7] (measured here: with cisplatin IC20, at 0.5 µM); 100% in experiment [7] (measured here: with cisplatin IC20, at 5 µM); 99.9% in experiment [7] (single agent, at 5 µM). Moreover, the inhibition was 70.4% (inactive) in experiment [8] (at 0.5 µM); 75.9% in [8] (measured here: combination with BGB at IC20, at 0.5 µM); 61.3% in experiment [8] (measured here: combination with cisplatin at IC20, at 0.5 µM); 89% (active) in [9] (at 0.5 µM); 79.1% in experiment [9] (measured here: combo with BGB at IC20, at 0.5 µM); 99.7% in experiment [9] (measured here: combo with cisplatin at IC20, at 0.5 µM). Moreover, the inhibition in experiment [10] (at 0.5 µM) is 67.5% (inactive); in experiment [10] (measured here: inhibition with BGB combination, at 0.05 µM), -6.23%; in experiment [10] (measured here: inhibition with cisplatin combination, at 0.05 µM), 29.6%; in experiment [11] (at 0.5 µM) it was 78.3% (inactive); in experiment [11] (setting [29]), 92.3%; in experiment [11] (setting [30]), 103%. The inhibition in [12] (at 0.5 µM) was 53.4% (inactive); in [12] (measured here: BGB combination, at 0.5 µM) it was 39%; in experiment [12] (measured here: BGB combination, at 5 µM), 63.1%; in [12] (measured here: cisplatin combination, at 0.5 µM) it was 54.4%; in experiment [12] (measured here: cisplatin combination, at 5 µM), 81.3%; in [13] (BGB combination, concentration series, at 5 µM) it was 116%. The inhibition is 68.2% (inactive) in experiment [13] (at 0.5 µM); 131% in experiment [13] (cisplatin combination, concentration series, at 5 µM); 97% (active) in experiment [14]; 96.5% in experiment [14] (measured here: combo with BGB IC20); 96% in experiment [14] (measured here: combo with cisplatin IC20); 86.5% (active) in experiment [15] (at 0.5 µM). Besides, the inhibition in experiment [15] (cisplatin combination, at 0.5 µM) was 101%; in experiment [15] (cisplatin combination, at 5 µM), 104%; in experiment [15] (measured here: BGB IC40 combination 0.05 uM, at 0.05 µM), 36.8%; in experiment [15] (single agent, at 5 µM), 106%; in [16] (at 0.5 µM), 83.6% (active); in experiment [16] (cisplatin combo, at 5 µM), 98.1%. The inhibition was 13.5% in [16] (measured here: BGB IC40 combination, at 0.05 µM); 87.1% in experiment [16] (setting [29]); 98.2% in experiment [16] (single agent, at 5 µM); 88.1% (active) in experiment [17] (at 0.5 µM); 86.4% in experiment [17] (setting [27]); 88.7% in experiment [17] (setting [28]). For the same molecule, the inhibition in experiment [17] (single agent, at 0.05 µM) was 54.1%; in experiment [17] (single agent, at 5 µM), 87.3%.
On to `CC[N+](CC)(CC)CCC(O)(c1ccccc1)C1CCCCC1` (stereo unspecified), for which, in experiment [18], the survival was 3.08 (inactive). In addition, the parasite load remaining in experiment [19] is 97.4% (inactive). In addition, in experiment [19], the viability is 92.1%. Moreover, the fold change in [1] (setting [20]) was 0.878 (inactive); in experiment [1] (setting [21]) it was 0.741. In addition, the cell count turned out to be 8200 in experiment [1] (setting [22]) and 9350 in experiment [1] (setting [23]). Further, the z-score is -0.675 (inactive) in [2] (setting [24]) and -0.626 in experiment [2] (setting [25]).
Turning to `O=C1OC(C(O)CO)C(O)=C1O` (stereo unspecified), the fold change is 1.03 (inactive) in experiment [1] (setting [20]) and 1.05 in [1] (setting [21]). The cell count in [1] (setting [22]) was 8100; in experiment [1] (setting [23]), 7850. Further, the z-score in experiment [2] (setting [24]) was 0.0982 (inactive); in experiment [2] (setting [25]), -0.298.
As to `O=C1OC(CN2CCOCC2)CN1N=Cc1ccc([N+](=O)[O-])o1` (stereo unspecified), the survival in [18] was 5.92 (inactive). Moreover, the fold change is 0.85 (inactive) in [1] (setting [20]) and 1.96 in experiment [1] (setting [21]). Further, the cell count in experiment [1] (setting [22]) was found to be 8420; in experiment [1] (setting [23]), 9900. The values for the z-score in [2] (setting [24]) and in experiment [2] (setting [25]) were -0.512 (inactive) and -0.452, respectively.

These data come from PubChem BioAssay.
